{
  "source": "PubChem BioAssay AID743286",
  "about": "(National Center for Advancing Translational Sciences (NCATS), 2014)",
  "note": "The campaign covered roughly 1,100 compounds. About 340 (31%) were called active. Not shown: some 40% with an inconclusive outcome. The call rests on the fitted dose curve; in most records, active means well fitted inhibition curve with a large enough effect; inconclusive means small, poorly fitted or top-dose-only effect; inactive means flat fitted curve, though single readings scatter. A selection follows. On the % scale 0 is the no-effect control and ±100 the full control effect; potency means the concentration at half of the fitted maximal effect.",
  "data": [
    {"molecular_target": "Phosphatidylinositol 5-phosphate 4-kinase type-2 alpha (Homo sapiens) (UniProt P48426)", "sequence (P48426 whole entry, looked up)": "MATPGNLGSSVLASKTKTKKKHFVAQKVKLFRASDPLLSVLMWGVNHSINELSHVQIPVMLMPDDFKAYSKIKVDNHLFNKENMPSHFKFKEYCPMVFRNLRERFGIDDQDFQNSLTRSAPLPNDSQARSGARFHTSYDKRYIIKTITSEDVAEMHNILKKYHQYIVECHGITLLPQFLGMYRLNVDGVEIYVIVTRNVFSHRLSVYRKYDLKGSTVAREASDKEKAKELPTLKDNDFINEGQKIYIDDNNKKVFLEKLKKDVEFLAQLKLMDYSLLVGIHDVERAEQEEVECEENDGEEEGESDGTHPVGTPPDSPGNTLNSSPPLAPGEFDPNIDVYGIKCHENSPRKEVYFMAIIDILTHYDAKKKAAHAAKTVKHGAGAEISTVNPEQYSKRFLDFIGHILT", "test": "qHTS for Inhibitors of PI5P4K: Confirmation in Primary Assay; further: nearly all actives have a fitted effect of over 65% in size", "conditions": "PI5P4Kalpha enzyme, ADP-Glo luminescence, 60 min; series mostly up to 76.9 µM; activity change, negative = inhibition: at the top concentration", "text": "In addition to finding PI5P, we discovered the type II phosphatidylinositol 5-phosphate 4-kinase (PI5P4K) family (alpha, beta, gamma isoforms) that catalyze the conversion of PI5P to PI(4,5)P2. Alternatively, PI(4,5)P2 can also be synthesized through phosphatidylinositol-4-phosphate (PI4P) by the type I phosphatidylinositol 4-phosphate 5-kinases (PI4P5K). These PI5P4K enzymes therefore represent one way by which cells can regulate endogenous PI5P levels and play important roles in insulin signaling and in stress responses. […] A qHTS PI5P4K-alpha ADP-Glo assay was developed to identify specific modulators of human PI5P4K, phosphatidylinositol-5-phosphate 4-kinase (Type II PIPK). This assay was screened against the MLSMR containing ~400,000 small molecules (PubChem AID 652105). To confirm that the hits were not interacting with the detection enzyme system, a 1536-well counterscreen against the ADP-Glo kit (Promega) was utilized, as described in Davis et al., 2013 [1]. Davis et al., PLoS One. 2013;8(1):e54127. NIH Chemical Genomics Center [NCGC] NIH Molecular Libraries Probe Centers Network [MLPCN] MLPCN Grant: MH096575 Assay Submitter (PI): Atsuo Sasaki, Beth Israel Deaconess Medical Center\n2 microL of PI5P4Kalpha/substrate buffer (columns 1-2, 5-48) are dispensed into Greiner white solid bottom 1536-well assay plates; column 3 receives only PI5P4Kalpha buffer as 0x substrate controls; column 4 receives only substrate buffer as 0x PI5P4Kalpha controls. Final assay buffer consists of 0.038 M HEPES pH 7.4, 0.28 mM EGTA, 0.1% CHAPS, and 5% DMSO (final concentration). Compounds are then transferred via Kalypsys pin tool equipped with 1536-pin array (10 nL slotted pins, V&P Scientific, San Diego, CA). Following addition of compound, 1 microL of ATP (5 microM final concentration, all columns) is added to initiate the reaction. ATP is diluted in an assay buffer consisting of 0.02 M HEPES pH 7.4, 60 mM MgCl2, 15 microM ATP, and 0.1% CHAPS. The plates are then incubated at room temperature for 60 minutes. ADP-Glo reagent 1 is added (2 microL) and plates incubated for 45 minutes, before ADP-Glo reagent 2 (4 microL) is added and plates incubated for 30 minutes. They are then transferred to a ViewLux high-throughput CCD imager (PerkinElmer) wherein single end-point measurements of luminescence are acquired using a clear filter.", "values": [
      {"smiles": "O=c1c2c3c(sc2[nH]c(=S)n1Cc1ccco1)CCC3", "Potency": "7.08 µM (active)"},
      {"smiles": "Cc1ccc(S(=O)c2ccc(NC(=O)C3CC3)cc2C#N)cc1", "note": "(centres undefined)", "activity change, negative = inhibition": "0.926% (inactive)"},
      {"smiles": "COc1cc(C(=O)Nc2scc(-c3ccc(C)cc3)c2C(=O)O)cc(OC)c1OC", "Potency": "3.55 µM (active)"},
      {"smiles": "Cc1c(Cl)cccc1NC(=O)Cn1nnc(C(=O)NCc2cccs2)c1N", "activity change, negative = inhibition": "-10.6% (inactive)"},
      {"smiles": "Cc1ccc(-n2c(SCC(=O)Nc3ccc4c5c(cccc35)CC4)nc(O)cc2=O)cc1", "activity change, negative = inhibition": "-25.8% (inactive)"},
      {"smiles": "CC[C@]12c3[nH]c4cc(-c5ccco5)ccc4c3CCN1C(=O)[C@@H](CC(=O)NCCC1=CCCCC1)C[C@@H]2C(=O)N1CCN(C(=O)c2ccco2)CC1", "activity change, negative = inhibition": "-10.8% (inactive)"},
      {"smiles": "Nc1c(C(=O)O)cnc2c(-c3ccc(Cl)cc3)cnn12", "Potency": "6.31 µM (active)"},
      {"smiles": "CCCCC1=CC2=C(c3ccco3)C(=O)C(C)(OC(=O)c3ccc(OC)cc3)C(=O)C2=CN1Cc1ccccc1", "note": "(centres undefined)", "activity change, negative = inhibition": "-20% (inactive)"},
      {"smiles": "COc1ccc(NC(=O)CN(C)C(=O)c2cc(-c3ccco3)nc3ccccc23)cc1", "Potency": "5.01 µM (active)"},
      {"smiles": "COc1ccc2[nH]c(=O)c(CN(Cc3nnnn3Cc3ccco3)C3CCCCC3)cc2c1", "activity change, negative = inhibition": "-6.21% (inactive)"},
      {"smiles": "CN1OC[C@@H]2CN3C(=O)N(c4cccc5ccccc45)c4ccccc4[C@@H]3C[C@@H]21", "activity change, negative = inhibition": "-17.2% (inactive)"},
      {"smiles": "COc1ccc(S(=O)(=O)N2CCN(C(=O)C3COc4ccccc4O3)CC2)cc1", "note": "(centres undefined)", "Potency": "10 µM (active)"},
      {"smiles": "CCc1c(C)sc(NC(=O)c2ccoc2C)c1C(N)=O", "Potency": "12.6 µM (active)"},
      {"smiles": "COc1ccc(-c2nnn(CC(=O)N(CC(=O)NC3CCCC3)c3ccccc3)n2)cc1OC", "activity change, negative = inhibition": "0.286% (inactive)"},
      {"smiles": "COc1ccc2nc(SCC(=O)N3CCN(c4ccc(F)cc4)CC3)c(C#N)cc2c1", "activity change, negative = inhibition": "2.87% (inactive)"},
      {"smiles": "CN(CC(=O)Nc1c(Cl)cccc1Cl)C(=O)c1cccc(-n2cccc2)c1", "Potency": "14.1 µM (active)"},
      {"smiles": "O=C(CSc1n[nH]c(-c2cccnc2)n1)OC1CCCCC1", "activity change, negative = inhibition": "-6.36% (inactive)"},
      {"smiles": "Cc1cc(C)c(NC(=O)OCCN2CCOCC2)c(C)c1", "activity change, negative = inhibition": "-2.26% (inactive)"},
      {"smiles": "CCCn1c(SCC(=O)N2c3ccccc3Sc3ccccc32)nc2c1c(=O)n(C)c(=O)n2C", "activity change, negative = inhibition": "-3.15% (inactive)"},
      {"smiles": "NS(=O)(=O)c1cccc(NC(=O)CSc2nnnn2-c2ccccc2)c1", "activity change, negative = inhibition": "1.94% (inactive)"},
      {"smiles": "CC1CCN(C(=O)c2ccc(COc3ccccc3Cl)o2)CC1", "activity change, negative = inhibition": "-1.87% (inactive)"},
      {"smiles": "CC(C)(C(=O)N1CCC1(C)C(=O)NS(=O)(=O)c1ccc(C#N)cc1)c1ccccc1", "note": "(centres undefined)", "activity change, negative = inhibition": "0.35% (inactive)"},
      {"smiles": "COC(=O)CNC(=O)C1Cc2ccccc2CN1S(=O)(=O)c1cccs1", "note": "(centres undefined)", "activity change, negative = inhibition": "-1.95% (inactive)"},
      {"smiles": "CCOC(=O)c1cnc2cc(C)ccn2c1=O", "activity change, negative = inhibition": "0.0355% (inactive)"},
      {"smiles": "Cn1c(=O)c2c(-c3ccccc3)n(-c3cccc(O)c3)cc2n(C)c1=O", "activity change, negative = inhibition": "-7.76% (inactive)"},
      {"smiles": "CCCCC1Cc2[nH][nH]c(=O)c2C(c2ccc(F)cc2)O1", "note": "(centres undefined)", "activity change, negative = inhibition": "-21.6% (inactive)"},
      {"smiles": "COCCOC(=O)c1[nH]c2c(c1C)C(=O)CC(c1ccco1)C2", "note": "(centres undefined)", "Potency": "15.8 µM (active)"},
      {"smiles": "Cc1ccc(Nc2nc(NCc3ccco3)c3ccccc3n2)cc1", "Potency": "35.5 µM (active)"},
      {"smiles": "NS(=O)(=O)c1ccc(NC(=O)C2Cc3ccccc3CN2C(=O)c2ccco2)cc1", "note": "(centres undefined)", "Potency": "14.1 µM (active)"},
      {"smiles": "COc1ccc(C(CNC(=O)c2ccc(OCc3cscn3)cc2)N2CCCC2)cc1", "note": "(centres undefined)", "activity change, negative = inhibition": "-4.41% (inactive)"},
      {"smiles": "Cc1ccc(Nc2nc(C)c3c(n2)CC(C)CC3=O)c(C)c1", "note": "(centres undefined)", "activity change, negative = inhibition": "-0.0066% (inactive)"},
      {"smiles": "COC(=O)c1ccccc1NC(=O)CN1CCC(n2nnc3cc(C(F)(F)F)ccc32)CC1", "activity change, negative = inhibition": "-0.603% (inactive)"},
      {"smiles": "CC(=O)N1c2ccc(S(=O)(=O)NCCC(=O)N(C)C3CCCCC3)cc2CC1C", "note": "(centres undefined)", "activity change, negative = inhibition": "0.892% (inactive)"},
      {"smiles": "N#CC1=C2SCN(c3ccccc3)CN2C(=O)CC1c1c(Cl)cccc1Cl", "note": "(centres undefined)", "Potency": "22.4 µM (active)"},
      {"smiles": "COc1ccc(-c2csc(NC(=O)c3ccccc3F)c2C(=O)O)cc1", "activity change, negative = inhibition": "-21.7% (inactive)"},
      {"smiles": "COc1ccc(N2CCN(C(=O)c3[nH]c(C(F)(F)F)nc3-c3ccccc3)CC2)cc1", "activity change, negative = inhibition": "-2.12% (inactive)"},
      {"smiles": "O=C(CCS(=O)(=O)c1ccc2c(c1)NC(=O)CS2)NCCc1ccc(Cl)cc1", "activity change, negative = inhibition": "-2.61% (inactive)"},
      {"smiles": "CC(C)(C)[C@H]1C=C(C(=O)N2CCOCC2)O[C@@H](OCc2ccc(CO)cc2)C1", "activity change, negative = inhibition": "12.7% (inactive)"},
      {"smiles": "CCOc1ccc(S(=O)(=O)N(C(=O)c2ccco2)c2cc3sc(=O)oc3c3ccccc23)cc1", "activity change, negative = inhibition": "-1.84% (inactive)"},
      {"smiles": "CCn1cc(C(=O)N2CCN(c3cccc(C)c3C)CC2)c(=O)c2ccc(C)nc21", "activity change, negative = inhibition": "-4.99% (inactive)"},
      {"smiles": "COc1ccc(CCNC(=O)CNCC(c2ccccc2)N(C)C)cc1OC", "note": "(centres undefined)", "activity change, negative = inhibition": "-0.661% (inactive)"},
      {"smiles": "CCc1ccc(C2CC(=O)N3CN(c4ccccc4)CSC3=C2C#N)cc1", "note": "(centres undefined)", "Potency": "28.2 µM (active)"},
      {"smiles": "NS(=O)(=O)c1ccc(NC(=O)c2ccc(S(=O)(=O)N3CCc4ccccc43)cc2)cc1", "Potency": "14.1 µM (active)"},
      {"smiles": "COc1ccc(C(=O)N2CCC(C(=O)Nc3ccc(C)cc3)CC2)cc1", "activity change, negative = inhibition": "-0.331% (inactive)"},
      {"smiles": "COc1ccc(S(=O)(=O)N(C(=O)c2ccco2)c2cc3sc(=O)oc3c3ccccc23)cc1", "activity change, negative = inhibition": "-19.6% (inactive)"},
      {"smiles": "Cc1ccc(N(C(=O)CNC(=O)c2ccco2)C(C(=O)NC2CCCC2)c2cccnc2)c(C)c1", "note": "(centres undefined)", "activity change, negative = inhibition": "0.488% (inactive)"},
      {"smiles": "O=C(Nc1cccc(S(=O)(=O)NC2=NCCCCC2)c1)c1cc(-c2ccco2)nc2ccccc12", "Potency": "2.82 µM (active)"},
      {"smiles": "CCCCc1c(Cc2ccccc2)ncn1CCc1ccccc1OC", "activity change, negative = inhibition": "10.2% (inactive)"},
      {"smiles": "c1ccc2c(CCNc3ncnc4nc[nH]c34)c[nH]c2c1", "Potency": "17.8 µM (active)"},
      {"smiles": "O=c1[nH]c(N2CCOCC2)cc2ccccc12", "activity change, negative = inhibition": "1.03% (inactive)"},
      {"smiles": "O=C(CN1CCN(c2ccccc2F)CC1)NCc1ccccc1", "activity change, negative = inhibition": "0.884% (inactive)"},
      {"smiles": "Cc1ccc(CNc2ncnc3ccc(-c4ccc(CO)o4)cc23)o1", "activity change, negative = inhibition": "-12.4% (inactive)"},
      {"smiles": "COc1ccc(CN2CCC(=O)N([C@H](CO)CC(C)C)CC2)cc1OC", "activity change, negative = inhibition": "-0.623% (inactive)"},
      {"smiles": "CCOC(=O)[C@]12CCCC=C1N(Cc1ccccc1)C(=O)[C@H](CC(=O)NCCCOC)C2", "activity change, negative = inhibition": "-0.167% (inactive)"},
      {"smiles": "CCOC(=O)C1CCCN(C(=O)c2ccc(F)c(C)c2)CC1", "note": "(centres undefined)", "activity change, negative = inhibition": "3.34% (inactive)"},
      {"smiles": "CCS(=O)(=O)Nc1ccc(-c2nc3cccnc3s2)cc1", "Potency": "22.4 µM (active)"},
      {"smiles": "NC(=O)c1c(NC(=O)c2cc3ccccc3o2)sc2c1CCC2", "Potency": "31.6 µM (active)"},
      {"smiles": "CC1CCCCC1NC(=O)COC(=O)c1c2c(nc3ccccc13)/C(=C\\c1ccco1)CC2", "note": "(centres undefined)", "Potency": "1.26 µM (active)"},
      {"smiles": "CC(NC(=O)c1ccnn1C)C1CCCO1", "note": "(centres undefined)", "activity change, negative = inhibition": "7.18% (inactive)"},
      {"smiles": "COc1ccc(NC(C)=O)cc1NC(=O)CSc1nc2ncccc2[nH]1", "activity change, negative = inhibition": "1.09% (inactive)"},
      {"smiles": "Cc1cc2ccccc2nc1SCC(=O)NC1CCCC1", "activity change, negative = inhibition": "3.8% (inactive)"},
      {"smiles": "CC1CCCC(C)N1C(=O)COC(=O)CNC(=O)c1ccccc1", "note": "(centres undefined)", "activity change, negative = inhibition": "0.689% (inactive)"},
      {"smiles": "Cc1ccn2c(NC3CCCC3)c(-c3cccs3)nc2c1", "activity change, negative = inhibition": "6.53% (inactive)"},
      {"smiles": "O=C(Cn1cc(COc2ccc(Br)cc2[N+](=O)[O-])nn1)c1ccc(O)cc1", "activity change, negative = inhibition": "-24.8% (inactive)"}
    ]}
  ]
}
